# Hit rate of the full screen: of about 410,000 compounds, about 3,100 (0.76%) were called active. This excerpt belongs to a sample that is enriched for actives. Values without a mark were called inactive. Calls follow the shape of the dose curve; as a rule, active = well fitted cell-killing curve with a large enough effect; inactive = no such curve, though single readings can be large or run the other way.
# Assay: qHTS for Inhibitors of TGF-b: Cytotox Counterscreen
# Conditions: HepG2 CAGA-GFP viability, ATP luminescence, 18 h; series mostly up to 46.1 µM; activity change, negative = cytotoxicity: at the top concentration
# From the text: TGF-b is a main component in the TGF-b signaling pathway which plays diverse roles in cellular and development pathways. TGF-b is mediated by transcription factors called "Smads". Although the Smad-dependent pathway is the primary canonical TGF-b signaling mode, TGF-b1 can also activate alternative signaling pathways, including those involving MAPK (ERK, JNK and p38). This interaction may mediate or enhance Smad-dependent responses, or can exert Smad-independent effects. The complexity of this signaling cascade allows the TGF-b superfamily to perform unique, overlapping or redundant functions. We believe that targeting the TGF-beta pathway at the Smad-transcription factor level may eliminate the consequences of disrupting the entire pathway and offer specificity without affecting other signaling pathways. Smad3 is the primary transducer of TGF-b's signals and Smad3 regulates many functions attributed to TGF-b signaling. We hypothesize that Smad3 inhibitors will selectively eliminate Smad3-specific TGF-beta signals without undesired off-target effects. We aim to identify Smad3-small molecule antagonists using a quantitative high throughput screening (qHTS) approach.
# A high-throughput assay was developed to screen the NIH Molecular Libraries Small Molecule Repository (MLSMR). This is a cell based assay, where TGF-b is tagged with GFP. This is a counterscreen that evaluates the cytotoxicity of the compounds that were screened in the primary cell-based screen (AID 588855).
# MH087449NIH Chemical Genomics Center [NCGC]
# NIH Molecular Libraries Probe Centers Network [MLPCN]
# Assay Submitter (PI): Sushil Rane, National Institute of […]
# Suspensions of trypsinized HEPG2 CAGA-GFP cells were dispensed into white, tissue culture-treated, solid 1536-well plates at 5uL/well (1000 cells/well final concentration) in DMEM medium supplemented with 1% FBS. Plates were incubated at 37 degrees C for 2 hours, after which 23 nL of compounds or DMSO were delivered to each well using a pin tool. One uL of recombinant TGF-beta in DMEM (1% FBS) was then dispensed (500 pg/mL final concentration), and plates were incubated at 37 degrees C for 18 hours. Two uL of CellTiter Glo (Promega), a luminescence-based viability reagent, was dispensed, followed by a 10 minute room temperature incubation. The plates were then measured on a PerkinElmer ViewLux plate reader for luminescence (clear filter) using a 5 second exposure. The %Activity was determined from the corrected luminescence values. Wells containing media only (no cells) were used to normalize %Activity of identified toxic compounds; media-only wells corresponded to 100%Activity (complete cell-killing), while DMSO-dosed cell controls were used to normalize 0%Activity (no toxicity).
# Concentration-response curves were fitted to the signals arising from the resulting luminescence. The concentration-effect curves were then classified based on curve quality (r2), response magnitude and degree of measured activity, and compounds were subsequently categorized based on their curve class.
# Potency is read from the fitted curve at half-maximal effect.
Compound,Potency,"activity change, negative = cytotoxicity"
N#C/C(=C\c1ccccc1F)c1nc2ccccc2c(=O)[nH]1,–,-15%
CCc1ccc2oc(-c3ccc(NC(=O)c4cc5ccccc5o4)cc3)nc2c1,–,-9.98%
COc1cc(C(=O)N2CCC(c3ccncc3)CC2)cc(OC)c1OC,–,-29.2%
CN(C)c1ccc(C=Nc2ccc(/C=C/c3ccnc4ccccc34)cc2)cc1,–,-25.8%
Brc1nc2ncnc(NCc3ccco3)c2[nH]1,–,-23.3%
CCCCCCC1(C)NC(c2ccc3c(c2)OCO3)=CC(c2ccccc2O)N1 (stereo not drawn),–,-20%
CCN(CC)CCNC(=O)Cn1ncc2c3ccccc3n(Cc3ccccc3C)c2c1=O,15.8 µM (active),–
N=c1n(Cc2ccc(Cl)cc2)c2ccccc2n1CC(O)c1ccco1 (stereo not drawn),12.6 µM (active),–
O=C1O/C(=C\c2ccc(O)cc2)C(O)=C1c1ccc(O)cc1,–,-5.76%
Cc1ccc2c(=O)cc(C(=O)Nc3sc4c(c3C(=O)NCc3cccnc3)CCCC4)oc2c1,–,-33.8%
COc1cccc(Cn2c(CNS(=O)(=O)c3ccc(Cl)s3)nc3cccnc32)c1,–,-23.5%
CCc1nc2ccc(C(=O)N3CCN(c4cc(Cl)ccc4C)CC3)cc2nc1CC,–,-30.6%
COC(=O)c1ccc(NC(=O)CN(c2ccc(C)cc2)S(=O)(=O)c2c(C)n[nH]c2C)cc1,–,-4.61%
Cc1ccc(OCC(=O)OCc2cc(=O)n3nc(C4CC4)sc3n2)cc1,–,-0.276%
CCOc1ccccc1C(=O)NC1(C(F)(F)F)NC(=O)N(CCc2ccc(OC)c(OC)c2)C1=O (stereo not drawn),–,2.01%
O=C(Nc1ccc([N+](=O)[O-])cc1)c1cnn2c1NC(=C1CC1)C=C2C(F)F,–,-31.1%
CNC(=O)[C@]1(C(F)(F)F)C[C@H](CCc2ccccc2)CCCO1,–,-7.33%
CCCCC(=O)OC1=CN(Cc2ccccc2)S(=O)(=O)c2ccccc21,–,-4.26%
CC(C)(C)c1ccc(C(=O)C[N+]2(C)CCCc3ccccc32)cc1 (stereo not drawn),–,-29.9%
CCN(CC)S(=O)(=O)c1ccc(NC(=O)c2cccnc2Cl)c(NC(=O)c2cccnc2Cl)c1,12.6 µM (active),–
COC(=O)c1cc(NC(=O)c2cnc(SC)nc2-c2ccccc2)cc(C(=O)OC)c1,–,-19.3%

Compound,Potency,"activity change, negative = cytotoxicity"
Cc1cccc(N2CCN(C(=O)c3cc4c(=O)[nH]c5ccccc5c4n3C)CC2)c1C,–,-13.2%
CCOC(=O)[C@H]1[C@H]2COc3cc(OC)ccc3[C@@H]2N2C(=O)N(c3ccc(Br)cc3)C(=O)[C@@]12C,–,-17.1%
O=C1OC(C(=O)Nc2cccc(Br)c2)Cc2ccccc21 (stereo not drawn),–,-14.8%
COc1ccc(-c2nc(S(=O)(=O)c3ccccc3)c(N3CCCCC3)o2)cc1,–,-4.93%
O=C(Cc1csc(Nc2nc(=S)[nH]c3ccccc23)n1)NCCCN1CCN(c2cccc(Cl)c2)CC1,–,-22.2%
C[N+]1(CC(=O)c2cccs2)CCOCC1,–,-3.11%
Cc1cccc(NC(=O)c2nc(S(=O)(=O)Cc3ccccc3)ncc2Cl)c1,11.2 µM (active),–
Cc1ccc(Cl)cc1NC(=O)/C(C#N)=C\c1cn(Cc2ccc(F)cc2)c2ccccc12,–,-32.7%
C=C1C=C(C(F)F)n2ncc(C(=O)NCCc3ccccc3OC)c2N1,–,9.57%
Cc1cc(C)c(NC(=O)CN2C(=O)c3cccnc3Oc3ccc(Cl)cc32)c(C)c1,–,4.94%
COc1cccc(CNCCSc2nnnn2C)c1OCc1ccccc1Cl,–,-33%
OC(Cc1ccc2ccccc2n1)c1ccc(Cl)c(Cl)c1 (stereo not drawn),–,-20.4%
COc1ccc(NC(=O)C(=O)NCc2ccco2)cc1,–,7.02%
O=C(Cn1cc(/C=N/NC(=O)c2cccc(C(F)(F)F)c2)c2ccccc21)Nc1ccc(F)cc1,–,-34.7%
COc1ccc(-c2nc3cnccn3c2NC(C)(C)CC(C)(C)C)cc1O,–,-39.3%
COc1c(Cl)cc(Cl)cc1C(=O)Nc1cccc2cccnc12,–,-2.38%
CCc1ccc(-c2nn(-c3ccccc3)cc2CSC(=N)N)cc1,17.8 µM (active),–
Cc1nc2c(OCc3ccc(Cl)cc3Cl)cccn2c1N(C)CC1CC1,11.2 µM (active),–
CC(C)(C)c1ccc(C(=O)Nc2ccc3c(c2)CCCN3C(=O)c2cccs2)cc1,–,-44.9%
CCN(Cc1ccccc1)Cc1c(O)ccc2c(=O)c(-c3ccc(Cl)cc3Cl)coc12,–,-1.33%
Clc1cccc[n+]1CCCC[n+]1ccccc1Cl,–,-52%

Compound,Potency,"activity change, negative = cytotoxicity"
Cc1cccc(CN2Cc3cccc4c3[C@H](C=CC4)CC2=S)c1,–,-24%
COc1cc(OC)c2c(c1C(CCN1CCCCC1)c1ccc(N(C)C)cc1)OC(=O)CC2c1ccc(N(C)C)cc1 (stereo not drawn),–,4.96%
Cc1ccc(C(=O)Nc2ccc(C(=O)O)cc2)cc1S(=O)(=O)Nc1ccccc1,–,3.73%
CCOC(=O)c1c(S(=O)(=O)N2CCC(C(=O)NCc3ccccc3OC)CC2)c(C)n(C)c1C,inactive,–
CSc1nc(-c2ccccc2)nc(C(Cl)Cl)n1,5.01 µM (active),–
CN1C(=O)c2[nH]nc(-c3ccc(F)cc3)c2C1c1ccccn1 (stereo not drawn),–,-6.9%
CCOC(=O)N1CCc2c(sc3c2C(=O)NC(c2ccccc2F)N3)C1 (stereo not drawn),–,-25.8%
Cc1ccc(C)c2sc(NC(=O)c3ccc(S(=O)(=O)N4CCCC4)cc3)nc12,–,-17.3%
CSc1ncc(Cl)c(C(=O)Nc2ccc(S(=O)(=O)N3CCCC(C)C3)cc2)n1 (stereo not drawn),–,-5.61%
CN(C)c1ccc(/C=C/c2sc3ccccc3[n+]2C)cc1,–,-41.5%
C/C(=N\NC(=O)CC(C)C)c1c(C(F)(F)F)[nH]n(-c2nc3ccccc3s2)c1=O,10 µM (active),–
Cc1ccc2c(=O)c(C(=O)c3cccc(Cl)c3)cn(CC(=O)NCc3ccccc3)c2n1,–,-18.6%
CCc1ccc2nc(N(CCCN(C)C)C(=O)c3ccc4c(c3)OCCO4)sc2c1,11.2 µM (active),–
CCOc1ccc(C(O)Cn2c(=N)n(CCN3CCCCC3)c3ccccc32)cc1 (stereo not drawn),–,-61.2%
COc1ccccc1N1CCN(c2ncnc3onc(-c4cccc(Cl)c4)c23)CC1,–,1.68%
CN(C(=N)N)c1ccc(/C=C2\C=Cc3ccccc32)cc1,–,-36.8%
CC1CCN(S(=O)(=O)c2ccc3c(ccn3CCC(=O)NCc3ccc(N(C)C)cc3)c2)CC1,–,-26.5%
CCCOc1ccc(C(=O)C(CCC(CNCC)C(=O)c2ccc(OCCC)cc2)CNCC)cc1 (stereo not drawn),3.16 µM (active),–
CNCCCOc1cc2nc(N3CCCN(C)CC3)nc(NC3CCN(C)CC3)c2cc1OC,–,18.3%
CCN1CCCC1CNC(=O)c1ccc2c(c1)NC(=O)/C(=C\c1ccccc1F)S2 (stereo not drawn),15.8 µM (active),–
COc1cc(OC)c(N(C)C(=O)c2cc3c(=O)oc4ccccc4c3s2)cc1Cl,–,-20%
